Drawing on PubChem BioAssay (NCATS), this text covers Potency for nine compounds.

The nature of assay [1]: Quantitative High-Throughput drug screen in 47 multiple myeloma cell lines against the NCATS MIPE library collection: AMO1_DSMZ cell viability assay (AID 1918927; note: nearly all actives have a fitted effect of over 30% in size). Summed up: (§1)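 Relative luminescence from CellTiter-Glo served as the viability signal, referenced to DMSO-treated (100%) and cell-free medium (0%) controls. Treatment lasted 48 hours at 37C with 500 cells per well.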

A short description of assay [2]: Quantitative High-Throughput drug screen in 47 multiple myeloma cell lines against the NCATS MIPE library collection: ARD_JJKsccE7 cell viability assay (AID 1918929). The method, boiled down: as §1
Assay [3] can be described thus: Quantitative High-Throughput drug screen in 47 multiple myeloma cell lines against the NCATS MIPE library collection: Karpas620_DSMZ cell viability assay (AID 1918959). Note: nearly all actives have a fitted effect of over 30% in size. The method, boiled down: (§2)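 Luminescent ATP measurement with CellTiter-Glo gives viability, scaled between DMSO-only wells (100%) and media-only wells (0%). Cells, 500 per well, faced library compounds for 48 hours at 37C.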

A short description of assay [4]: Quantitative High-Throughput drug screen in 47 multiple myeloma cell lines against the NCATS MIPE library collection: JIM3_ECACC cell viability assay (AID 1918963; note: nearly all actives have a fitted effect of over 35% in size). The method, boiled down:
as §2

The nature of assay [5]: Quantitative High-Throughput drug screen in 47 multiple myeloma cell lines against the NCATS MIPE library collection: JJN3_DSMZ cell viability assay (AID 1918966; note: nearly all actives have a fitted effect of over 50% in size). The method, boiled down:
as §1

Assay [6] can be described thus: Quantitative High-Throughput drug screen in 47 multiple myeloma cell lines against the NCATS MIPE library collection: H1112_PLB cell viability assay (AID 1918967; note: nearly all actives have a fitted effect of over 30% in size). Summed up: as §1
A short description of assay [7]: Quantitative High-Throughput drug screen in 47 multiple myeloma cell lines against the NCATS MIPE library collection: KMS20_JCRB cell viability assay (AID 1918973). Note: nearly all actives have a fitted effect of over 45% in size. The method, boiled down: as §1
A short description of assay [8]: Quantitative High-Throughput drug screen in 47 multiple myeloma cell lines against the NCATS MIPE library collection: MOLP8_DSMZ cell viability assay (AID 1918977). Note: nearly all actives have a fitted effect of over 45% in size. The method, boiled down: (§3)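 Inhibition of viability over 48 h was scored by ATP content (CellTiter-Glo) in 500-cell wells. Zero and full viability were defined by media-only and DMSO-only wells.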
Assay [9] is described as follows: Quantitative High-Throughput drug screen in 47 multiple myeloma cell lines against the NCATS MIPE library collection: NCIH929_DSMZ cell viability assay (AID 1918978). Note: nearly all actives have a fitted effect of over 35% in size. The method, boiled down:
as §3

Assay [10] in a line: Quantitative High-Throughput drug screen in 47 multiple myeloma cell lines against the NCATS MIPE library collection: MM1R_ATCC cell viability assay (AID 1918981). Note: nearly all actives have a fitted effect of over 35% in size. The method, boiled down: as §3
Assay [11] is described as follows: Quantitative High-Throughput drug screen in 47 multiple myeloma cell lines against the NCATS MIPE library collection: LP1_DSMZ cell viability assay (AID 1918982). Note: nearly all actives have a fitted effect of over 35% in size. Summed up:
as §3

Assay [12] is described as follows: Quantitative High-Throughput drug screen in 47 multiple myeloma cell lines against the NCATS MIPE library collection: KMS28PE_JCRB cell viability assay (AID 1918983). Note: nearly all actives have a fitted effect of over 35% in size. The method, boiled down: as §3
Assay [13] can be described thus: Quantitative High-Throughput drug screen in 47 multiple myeloma cell lines against the NCATS MIPE library collection: KMS21BM_JCRB cell viability assay (AID 1918974). Summed up: as §1
The nature of assay [14]: Quantitative High-Throughput drug screen in 47 multiple myeloma cell lines against the NCATS MIPE library collection: KMS26_JCRB cell viability assay (AID 1918975). Note: nearly all actives have a fitted effect of over 45% in size. The method, boiled down: (§4)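 Steps: seed 500 cells per well; pin-transfer MIPE 4.0 library; incubate 48 h at 37C, 5% CO2, humidified; add CellTiter-Glo, 5 min room temperature; read luminescence.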
A short description of assay [15]: Quantitative High-Throughput drug screen in 47 multiple myeloma cell lines against the NCATS MIPE library collection: MMM1_PLB cell viability assay (AID 1918976). Note: nearly all actives have a fitted effect of over 35% in size. The following applies: MMM1 myeloma cells viability, CellTiter-Glo, 48 h. Summed up:
as §3
(In ATP-based viability assays light output follows the ATP content of the culture.)

The nature of assay [16]: Quantitative High-Throughput drug screen in 47 multiple myeloma cell lines against the NCATS MIPE library collection: MM1S_ATCC cell viability assay (AID 1918980). Note: nearly all actives have a fitted effect of over 45% in size. The method, boiled down:
as §3

A short description of assay [17]: Quantitative High-Throughput drug screen in 47 multiple myeloma cell lines against the NCATS MIPE library collection: JIM1_ECACC cell viability assay (AID 1918964). Summed up:
as §1

The nature of assay [18]: Quantitative High-Throughput drug screen in 47 multiple myeloma cell lines against the NCATS MIPE library collection: INA6_PLB cell viability assay (AID 1918965; note: nearly all actives have a fitted effect of over 55% in size). Summed up: as §4
A short description of assay [19]: Quantitative High-Throughput drug screen in 47 multiple myeloma cell lines against the NCATS MIPE library collection: Karpas25_ECACC cell viability assay (AID 1918968; note: nearly all actives have a fitted effect of over 35% in size). The method, boiled down: as §1
A short description of assay [20]: Quantitative High-Throughput drug screen in 47 multiple myeloma cell lines against the NCATS MIPE library collection: ARP1_JJKsccF8 cell viability assay (AID 1918928; note: nearly all actives have a fitted effect of over 40% in size). Summed up: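 Myeloma cells at 500 per well in 1536-well format treated with MIPE 4.0 library by pin transfer for 48 h at 37C, 5% CO2. Viability from ATP luminescence (CellTiter-Glo), normalized to DMSO (100%) and media-only (0%) wells.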

The structures appear in SMILES notation. Records with an inconclusive call do not appear. The source made the active and inactive calls. Calls come from the whole dose curve; as a rule, active = well fitted curve in the direction sought with a large enough effect; inconclusive = small, poorly fitted or top-dose-only effect, or another doubt; inactive = no such curve, though single readings can be large; an effect the other way counts as inactive or inconclusive.
Potency is the fitted concentration of half-maximal effect.

With `COC[C@@H](NC(C)=O)C(=O)NCc1ccccc1`, the Potency result in [1], in [2], in assay [3], in [4], in [5] and in [6] was “inactive” in each case. Also, the Potency result in [7], in assay [8], in [9], in assay [10], in [11] and in [12] was “inactive” throughout.
Regarding `CN(C)CCc1ccc(O)cc1`, the Potency entry in assay [1], in assay [2], in assay [3], in assay [4], in assay [6] and in assay [13] was “inactive” each time. The Potency result in [14], in assay [8], in [9], in assay [16], in [10] and in assay [11] was “inactive” each time. Moreover, in [12], the Potency result is “inactive”. For the same compound, the Potency in assay [15] was 1660 nM (active).
Turning to `CC(O)(CS(=O)(=O)c1ccc(F)cc1)C(=O)Nc1ccc(C#N)c(C(F)(F)F)c1` (stereo not given), the Potency in [1] was 662 nM (active); in assay [2] it was 1660 nM (active); in assay [3] it was 2090 nM (active); in assay [4], 2960 nM (active); in assay [17], 4180 nM (active); in [18], 590 nM (active). In addition, the Potency in [5] is 4690 nM (active); in [6], 235 nM (active); in assay [19], 264 nM (active); in assay [7], 935 nM (active); in assay [14] it was 1180 nM (active); in [9] it was 187 nM (active). For the same compound, the values for the Potency in [16] and in assay [10] were 132 nM (active) and 1050 nM (active), respectively.
In the case of `COc1ccc(C(=O)c2c(C)n(CCN3CCOCC3)c3ccccc23)cc1`, the Potency entry in [1], in [20], in [2], in assay [4], in [6] and in [8] was “inactive” in each case. Also, the Potency entry in [9], in assay [10], in assay [11] and in assay [12] was “inactive” each time.
Turning to `Cn1cc(C2=C(c3cn(C4CCN(Cc5ccccn5)CC4)c4ccccc34)C(=O)NC2=O)c2ccccc21`, the Potency is 935 nM (active) in [1]; 9350 nM (active) in [2]; 5900 nM (active) in assay [3]; 8330 nM (active) in assay [4]; 1320 nM (active) in [17]; 4690 nM (active) in assay [18]. Further, the Potency in assay [5] was 14800 nM (active); in assay [6] it was 10500 nM (active); in [19], 8330 nM (active); in assay [13] it was 166 nM (active); in [14] it was 16600 nM (active); in assay [9], 5900 nM (active). Further, the Potency in assay [16] is 7430 nM (active); in assay [10] it was 13200 nM (active); in assay [11] it was 10500 nM (active). Further, in assay [8], the Potency result is “inactive”.
Turning to `O=P1(NCCCl)OCCCN1CCCl` (stereo not given), the Potency was 5900 nM (active) in [1], 20900 nM (active) in [4] and 7430 nM (active) in [13]. The Potency entry in assay [14], in assay [8] and in assay [9] was “inactive” throughout.
As for `CNC(=O)N1N=C(c2ccc(N)cc2)c2cc3c(cc2CC1C)OCO3` (stereo not given), the Potency in assay [1] was 1870 nM (active); in assay [2], 2350 nM (active); in assay [4], 4690 nM (active); in assay [18] it was 1180 nM (active); in [5], 1320 nM (active); in assay [19], 9350 nM (active). Besides, the Potency in [13] is 1480 nM (active); in assay [14] it was 3320 nM (active); in assay [15], 14800 nM (active); in assay [16], 16600 nM (active); in assay [12], 4690 nM (active). Further, in [6], the Potency result was “inactive”.
Turning to `CNCC(O)c1ccc(O)cc1` (stereo not given), the Potency entry in [1], in assay [20], in assay [2], in [3], in assay [4] and in assay [17] was “inactive” throughout. Further, the Potency entry in assay [18], in [6], in assay [8], in assay [9], in assay [11] and in assay [12] was “inactive” each time. For the same compound, the Potency in assay [16] is 14800 nM (active); in assay [10], 4180 nM (active).
`C[C@@H]1[C@@H](C(=O)C[C@H]2O[C@@H]3O[C@]4(C)CC[C@@H]5[C@H](C)CC[C@@H]([C@H]2C)[C@@]35OO4)O[C@@H]2O[C@]3(C)CC[C@H]4[C@H](C)CC[C@@H]1[C@@]24OO3`: the Potency in assay [1] was 83.3 nM (active); in assay [20], 132 nM (active); in [2], 148 nM (active); in assay [3] it was 41.8 nM (active); in assay [4], 187 nM (active); in assay [18] it was 264 nM (active). For the same compound, the Potency was 296 nM (active) in assay [5]; 469 nM (active) in assay [6]; 52.6 nM (active) in assay [19]; 469 nM (active) in [7]; 590 nM (active) in assay [14]; 418 nM (active) in [15]. In addition, the Potency is 526 nM (active) in assay [8]; 132 nM (active) in assay [9]; 16600 nM (active) in assay [16]; 3720 nM (active) in assay [10]; 418 nM (active) in [12].
